# From PubChem BioAssay (NCI)
# About 83,000 compounds went through this panel and 20% of them were active in at least one assay; those are over-represented in the sample as a whole.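 Single-concentration screen, 48 h exposure, 96-well plates. Endpoint: percent growth. Below 10 = active.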 Values without a mark were called inactive. Activity calls are given as the source filed them.
# Key:
# Assay in all cases: NCI-60 one-dose screen, 48 h (100 = growth as untreated, 0 = no growth, -100 = all killed)
# Conditions in all cases: 10 µM unless noted
# [1] = test system: NCI-H23 lung
# [2] = test system: NCI-H226 lung
# [3] = test system: NCI-H322M lung
# [4] = test system: HOP-62 NSCLC
# [5] = test system: NCI-H460 lung
# [6] = test system: HOP-92 NSCLC
# [7] = test system: NCI-H522 lung
# [8] = test system: A549/ATCC NSCLC
# [9] = test system: 786-0 renal
# [10] = test system: COLO 205 colon
# [11] = test system: DU-145 prostate
# [12] = test system: K-562 leukemia
# [13] = test system: MALME-3M melanoma
# [14] = test system: MDA-MB-231 breast
# [15] = test system: RXF 393 renal
# [16] = test system: SF-268 CNS
# [17] = test system: SF-295 CNS
# [18] = test system: SF-539 CNS
# [19] = test system: UACC-257 melanoma
# [20] = test system: M14 melanoma
SMILES,growth [1],growth [2],growth [3] [%],growth [4],growth [5],growth [6],growth [7],growth [8],growth [9],growth [10],growth [11],growth [12],growth [13],growth [14],growth [15],growth [16],growth [17],growth [18],growth [19],growth [20]
C=CCSSC1N=CNc2nc[nH]c21 (stereo not given),54.6%,73%,42.8,1.1% (active),52.5%,30.8%,0.803% (active),95.1%,13.9%,34.9%,35.8%,11.9%,29.9%,39.8%,42.5%,27.6%,33.2%,16.4%,43.6%,8.72% (active)
CCOC(=O)c1c(C)oc2ncnc(N3CCN(C(=O)COc4ccc(SC)cc4)CC3)c12,93.9%,83.3%,99.3,86.4%,98.7%,78.9%,74.9%,90.2%,95.8%,98%,99.6%,82.4%,105%,88.6%,99.7%,92.7%,88.2%,93.5%,95%,97.9%
O=C1c2cc3c(cc2-c2c1c1cc(F)c(F)cc1c(=O)n2CCCn1ccnc1)OCO3,-11.2% (active),-59.4% (active),14.5,1.96% (active),-26% (active),-7.1% (active),-26.9% (active),-93.5% (active),8.02% (active),-4.37% (active),9.97% (active),8.61% (active),-4.79% (active),13.9%,-22.4% (active),13.4%,-12.4% (active),-19.7% (active),-28.9% (active),8.25% (active)
O=C(Nc1ccc(Cl)cc1)c1cc2cc(F)ccc2cc1O,7.14% (active),7.16% (active),18.7,12.1%,7.11% (active),-11.4% (active),-0.904% (active),6.09% (active),15.7%,69.5%,26.7%,11.5%,-3.12% (active),-23.4% (active),13.6%,23.6%,31.2%,17.7%,-23.8% (active),15.9%
N=C(N)c1ccc(-c2ccc(-c3ccc4ccccc4c3)s2)s1,5.5% (active),92.8%,26.5,86.8%,-70.4% (active),28.8%,15.3%,-36.3% (active),-39.1% (active),-40.8% (active),-85.4% (active),-47.2% (active),85.9%,-36.8% (active),-55.1% (active),-6.87% (active),22.3%,73.8%,77%,39.7%
CC1SC(c2ccc(N(C)C)cc2)N(NC(=O)C(O)(c2ccccc2)c2ccccc2)C1=O (stereo not given),98.5%,105%,81,97.1%,144%,74.6%,84.6%,79.6%,97.7%,102%,97.2%,86.1%,87.6%,99.1%,118%,141%,27.9%,96.7%,106%,96%
O=C(CN(C(=O)Cn1c(=O)n2nnnc2c2ccccc21)c1ccccc1C(F)(F)F)Nc1ccc(C(F)(F)F)cc1,103%,104%,107,107%,105%,92.8%,98%,104%,103%,112%,110%,101%,103%,104%,116%,103%,104%,101%,115%,102%
CNC(=O)c1cc(Oc2ccc(NC(=O)Nc3ccc(Cl)c(OC(F)(F)F)c3)c(F)c2)ccn1,7.09% (active),31.5%,71.7,39%,37.4%,28.9%,5.56% (active),24.7%,58%,6.8% (active),56.7%,6.83% (active),1.66% (active),35.3%,82.3%,45.2%,21.3%,50.6%,1.86% (active),4.35% (active)
